# Measured values published in ChEMBL document CHEMBL3988442, “University of Dundee, Small-Polar-MMV Screening Library” (2021).
# Biological target: AMP-activated protein kinase, AMPK (Homo sapiens) (UniProt P54646+O43741+P54619+Q9UGJ0+Q9Y478+Q13131+Q9UGI9)
# Test: AMP-dependent Kinase enzyme assay. An in vitro enzyme assay that detects ADP turnover that is directly proportional to AMPK activity. This uses naive AMPK that is activated during the assay with MK-8722
# Format: functional
# Parameters: scale not given: direction of the effect not stated beside the values
# Settings: 30 µM
row,SMILES,Percent Effect
1,COc1cc(CN2CC[C@@H](N3CCCCCC3)[C@H](O)C2)cc(Cl)c1OC,13.6%
2,Cc1c(CN2CCCCC2)c(O)n(CCO)c(=O)c1C#N,-415%
3,CCC(O)Cn1nc(-c2ccc(C(=O)O)cc2)cc1-c1ccc(F)cc1 (stereo not given),12%
4,CNC(=O)NC(=O)CN(Cc1ccc(C#N)cc1)Cc1cccc(F)c1,-4.48%
5,CN(C)c1cccc(C(=O)Nc2ccn(CCc3ccncc3)n2)c1,12.1%
6,CCC(C(=O)NCc1nc(C)cc(C(F)(F)F)n1)n1cccn1 (stereo not given),4.67%
7,CCSc1cc(C(=O)N(CC(F)F)C(C)C)ccn1,2.16%
8,C[C@@H]1CN(S(=O)(=O)N2CCCC2)CC[C@@]1(O)C1CCOCC1,-5.74%
9,Cc1cccnc1NC(=O)c1ccc(F)c(S(=O)(=O)NC2CC2)c1,-4.18%
10,COc1ccc(C2CCN(S(=O)(=O)CCCC#N)CC2)cc1,-2.21%
11,COc1ccccc1C(=O)N1CCN(C(=O)CCCc2cn[nH]c2)CC1,-2.48%
12,CCN(CC)c1ncccc1CNCc1cc2ccccc2s1,-4.57%
13,CN(Cc1csc2ccccc12)C(=O)NC1CCS(=O)(=O)C1 (stereo not given),8.42%
14,Cc1[nH]c2c(F)cccc2c1CC(=O)NC1CCCCNC1=O (stereo not given),10.4%
15,CN(C)S(=O)(=O)c1ccc(=O)n(CC2CCCO2)c1 (stereo not given),20.4%
16,Cc1csc(C(C)(C)NCCOc2ccc(CC#N)cc2)n1,-8.66%
17,Cc1c(NC(=O)N(C)CCO)cccc1OC1CCCC1,-3.01%
18,Cc1nn(C)c2nc(N3CCCC3c3nccs3)sc12 (stereo not given),-1.47%
19,Cc1nc(COc2ccc(N(C)S(C)(=O)=O)cc2)sc1C,-7%
20,c1cncc(CNCCc2cccs2)c1,-7.73%
